Assay outcomes (PubChem BioAssay)
Rango release inh: qHTS Assay for Inhibitors of RanGTP induced Rango (Ran-regulated importin-beta cargo) - Importin beta complex dissociation. Snurportin-1 (Homo sapiens) + GTP-binding nuclear protein Ran (Homo sapiens) + Importin …. Biochemical FRET Rango-importin beta, RanGTP-induced dissociation. Potency, µM (highest dose often 46.1 µM), inactives show top-dose activity change, negative = inhibition. 340,000 tested, 0.071% active. AID 540253, 2011; also: potency is read from the fitted curve at half-maximal effect; % of control where 0% means no effect; nearly all actives have a fitted effect of over 45% in size
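Compounds sat 5 min at room temperature with 0.1 uM Rango biosensor plus 0.25 uM importin beta, then FRET pre-read. RanGTP-RCC1 (0.6 uM Ran, 2mM GTP, 0.2 uM RCC1) added for 45 min, and the CFP/YFP post-read measured blocked complex dissociation.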
uPA generation: qHTS for Inhibitors of Cell Surface uPA Generation; Potency, µM (top dose mostly 38.3 µM), for the others: at the highest dose activity change, negative = inhibition, actives largely listed as inhibitors; 330,000 tested, 0.31% active; cell surface uPA generation assay, qHTS; active = well fitted inhibition curve with a large enough effect; inconclusive = small, poorly fitted or top-dose-only effect; inactive = no such curve, though single readings can be large or run the other way; tested in mouse RAW 264.7 cells; also: potency is read from the fitted curve at half-maximal effect; % is scaled to controls: 0 for no effect and ±100 for the full control effect; nearly all actives have a fitted effect of over 55% in size
a7 integrin act: qHTS for Activators of Integrin-Mediated Alleviation for Muscular Dystrophy; alpha7betagal myoblasts, beta-gal FDG fluorescence, 48 h; Potency, µM (top dose mostly 38.3 µM), without a hit: top-dose activation, usual class: activators; 350,000 tested, 0.064% active; active = well fitted activation curve with a large enough effect; inconclusive = small, poorly fitted or top-dose-only effect; inactive = no such curve, though single readings can be large or run the other way;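 also: potency is read from the fitted curve at half-maximal effect; 100% = response of the positive control SU9516; nearly all actives have a fitted effect of over 60% in size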
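alpha7betagal+/- myoblasts (passage 13, 250/well) treated 48 h at 37C with compounds at 1:260 dilution of DMSO stock. Lysed, then beta-galactosidase activity read as FDG fluorescence (ex 480/em 540) after 30 min, with pre-read for autofluorescence.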
Giardia killer: Small Molecules that selectively kill Giardia lamblia: qHTS; Giardia lamblia trophozoite viability; activity change, % at 7.66 µM, hits read low; 340,000 tested, 0.15% active; in the data active = activity change below about -80%; inconclusive = between about -30% and that limit;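 also: parasites exposed to compound for two days anaerobically before the ATP read; % is scaled to controls: 0 for no effect and ±100 for the full control effect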
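Giardia lamblia trophozoites (100 cells/well) were incubated with compounds for 48 h at 37 deg C under anaerobic conditions. Viability was read as ATP content by one-step luminescence after 15-30 min at room temperature.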
Rango-impB inh: qHTS Assay for Inhibitors of Rango (Ran-regulated importin-beta cargo) - Importin beta complex formation. 340,000 tested, 0.031% active. Importin subunit beta-1 (Homo sapiens), Q14974. Potency, µM (highest dose often 92.2 µM), for inactives: at the top dose inhibition of complex formation. Rango CFP/YFP FRET sensor + importin beta, 45 min;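 also: potency is read from the fitted curve at half-maximal effect; 0% = DMSO wells and 100% = buffer wells lacking importin beta; nearly all actives have a fitted effect of over 15% in size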
Target sequence (Q14974 whole entry, looked up): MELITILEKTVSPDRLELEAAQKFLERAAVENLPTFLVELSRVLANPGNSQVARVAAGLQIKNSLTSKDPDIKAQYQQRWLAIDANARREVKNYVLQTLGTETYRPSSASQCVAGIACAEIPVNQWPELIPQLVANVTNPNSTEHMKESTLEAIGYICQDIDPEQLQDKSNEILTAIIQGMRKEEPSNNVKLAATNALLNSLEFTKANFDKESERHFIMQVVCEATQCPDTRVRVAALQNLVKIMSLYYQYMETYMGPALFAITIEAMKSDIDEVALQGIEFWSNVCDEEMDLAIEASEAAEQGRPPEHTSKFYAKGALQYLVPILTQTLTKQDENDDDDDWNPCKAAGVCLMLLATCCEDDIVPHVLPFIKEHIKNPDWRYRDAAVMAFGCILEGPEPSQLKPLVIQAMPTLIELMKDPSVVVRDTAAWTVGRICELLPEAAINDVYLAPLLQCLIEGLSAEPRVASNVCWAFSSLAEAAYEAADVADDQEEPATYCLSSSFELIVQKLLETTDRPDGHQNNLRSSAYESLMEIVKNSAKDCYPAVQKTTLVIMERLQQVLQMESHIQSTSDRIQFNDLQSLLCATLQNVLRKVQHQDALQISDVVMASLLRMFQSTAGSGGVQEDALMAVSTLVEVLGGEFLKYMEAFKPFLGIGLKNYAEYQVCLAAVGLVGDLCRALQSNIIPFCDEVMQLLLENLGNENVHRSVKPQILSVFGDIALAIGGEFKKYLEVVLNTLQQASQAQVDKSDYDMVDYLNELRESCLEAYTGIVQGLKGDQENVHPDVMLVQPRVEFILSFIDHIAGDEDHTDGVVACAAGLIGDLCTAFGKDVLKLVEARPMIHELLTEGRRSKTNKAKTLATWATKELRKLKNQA
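FRET biosensor (snurportin 1 IBB flanked by EYFP and cerulean), 50 nM, with compound 5 min, then 0.125 microM importin beta in PBS, 1 mM DTT, 0.02% Tween-20, 0.1% BSA. CFP/YFP ratio read after 45 min at room temperature; pre-read flags interference.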
Numbers without * were called inactive; ? = inconclusive; nt = no result given. This is a sample that favours compounds with a hit; in the whole collection about 0.59% have one here. Unless noted, calls follow the shape of the full dose curve.

SMILES | Rango release inh | uPA generation | a7 integrin act | Giardia killer | Rango-impB inh
Cc1cc(C(=O)CCl)c(C)n1CCc1ccc(Cl)cc1 | 12.8% | -15.5% | -58.9% | 18.3 | 1.3%
COc1ccc(NC(=O)c2cccc(S(=O)(=O)N3CCCCCC3)c2)cc1 | 3.5% | 0.3% | 0.0% | 5.2 | -5.9%
COC(=O)N/N=C/c1ccc([N+](=O)[O-])s1 | -13.5% | -10.6% | 0.0% | ? | 0.6%
Cc1cc([N+](=O)[O-])nn1Cc1ccc(C(=O)N/N=C/c2ccc(O)cc2O)cc1 | 7.4% | 7.08µM* | -22.3% | 6.3 | 7.3%
CC1(C)CC(=O)C2=C(C1)OC(N)=C(C#N)C2c1cc2c(cc1[N+](=O)[O-])OCO2 (configuration not stated) | 16.4µM* | 3.4% | -0.6% | -5.0 | ?
O=C(N/N=C/c1ccc([N+](=O)[O-])s1)c1ccccc1 | -14.7% | -20.9% | -25.3% | -89.8* | -2.9%
O=C(Cn1ncc(Cl)c(Cl)c1=O)NC(=O)NC1CCCCC1 | -5.9% | 6.1% | -5.2% | 11.6 | -2.7%
CCNc1cc2n(c(=O)n1)CCc1cc(OC)c(OC)cc1-2 | 0.1% | -8.7% | -12.7% | 9.5 | 3.1%
C=C1CC2C(=O)N(Cc3cc(OC)ccc3OC)C(C(=O)OCC)C1N2C (configuration not stated) | nt | nt | nt | 21.2 | nt
Cc1ccnn1CC(=O)N/N=C/c1ccc([N+](=O)[O-])s1 | -5.6% | ? | -24.0% | -95.9* | -0.3%
O=C(Cc1ccccc1)N/N=C/c1ccc([N+](=O)[O-])s1 | 16.8% | -10.5% | -53.0% | -90.9* | 1.1%
COc1ccc(CCn2c(C)cc(C(=O)CCl)c2C)cc1OC | -0.7% | 8.91µM* | -56.4% | -2.3 | -0.5%
O=C(CNC(=O)c1ccccc1F)N/N=C/c1cc(Br)ccc1OCc1ccccc1 | -12.5% | 10.9% | 0.0% | ? | 2.8%
O=C(C=C(C(=O)c1ccccc1)c1ccccc1)c1ccccc1 | -0.4% | -6.1% | -54.5% | -12.2 | 3.5%
O=C1S/C(=C\c2ccc(O)c([N+](=O)[O-])c2)C(=O)N1Cc1cccc([N+](=O)[O-])c1 | 21.8% | 1.5% | 1.5% | -81.5* | 2.9%
COc1ccccc1NC(=O)C(=O)N/N=C/c1ccc([N+](=O)[O-])s1 | -1.4% | ? | -24.5% | -89.5* | -1.2%
O=C(N/N=C/c1ccc([N+](=O)[O-])s1)C(O)c1ccccc1 (configuration not stated) | 3.4% | 10µM* | -56.2% | ? | -0.6%
Nc1ccc(-c2nc3ccc(N)cc3o2)cc1 | ? | 7.94µM* | 15.1% | ? | ?
Cc1cccc(NC(=O)CN2C(=O)S/C(=C\c3ccc(O)c([N+](=O)[O-])c3)C2=O)c1 | -7.0% | 1.0% | 21.5% | ? | -0.3%
O=C(CNC(=O)c1cccc(F)c1)N/N=C/c1cc(Br)ccc1OCc1ccccc1 | -25.5% | 1.8% | 10µM* | -20.8 | 0.2%
COc1cc2c(cc1OC)-c1cc(OCCN3CCOCC3)nc(=O)n1CC2 | 8.2µM* | -4.1% | -1.4% | 31.4 | ?
O=C(CNC(=O)c1cccc(Br)c1)N/N=C/c1cccs1 | -15.6% | 8.5% | 9.6% | 4.1 | -1.7%
O=C(CNC(=O)c1cccc(F)c1)N/N=C/c1ccc([N+](=O)[O-])s1 | 9.9% | 10µM* | -39.0% | ? | -0.1%
O/N=C/c1cc(Br)ccc1OCc1ccc(F)cc1 | 16.4µM* | 2.0% | 1.0% | -6.8 | ?
Cc1ccnn1CC(=O)N/N=C/c1cccs1 | -11.3% | -3.9% | 2.5% | 2.7 | -4.3%
Cc1ccc(NC(=O)CN2C(=O)S/C(=C/c3ccc(O)c([N+](=O)[O-])c3)C2=O)cc1C | -7.8% | -1.1% | -7.0% | -82.0* | ?
COc1cc(C(CCN2CCCC2)c2c(OC)cc(OC)c3c2OC(=O)CC3c2ccc(N(C)C)cc2)cc(OC)c1OC (configuration not stated) | nt | nt | nt | 3.2 | nt
CCOc1ccccc1NC(=O)C(=O)N/N=C/c1ccc([N+](=O)[O-])cc1 | 15.7% | 0.1% | 21.4% | -9.6 | -0.8%
